Assay results published in the supplement of paper PMC9942566.
± gives the standard deviation of the averaged measurements.

Test system: Serratia marcescens K904 PosmB-luxCDABE reporter (pMQ747)
Assay: PosmB-lux reporter fold induction (RLU/OD600 relative to no-compound control), highest over Biolog concentrations; higher = stronger reporter activation
Conditions: ΔrcsB mutant CMS5177; 4 h
Protocol: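 Serratia marcescens K904 (wild type) or its isogenic ΔrcsB mutant, carrying the Rcs-dependent PosmB-luxCDABE reporter plasmid pMQ747, was grown in LB at OD600 0.1 in Biolog Phenotype MicroArray plates PM11-20 for 4 h at 30-32°C. Each compound is present at 3-4 proprietary concentrations (not stated); per the Fig. S1 legend the value given is the highest fold over those wells. Three independent trials.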

Row | SMILES | PosmB-lux reporter fold induction
1 | CO[C@@]1(NC(=O)CSCC#N)C(=O)N2C(C(=O)O)=C(CSc3nnnn3C)CS[C@@H]21 [Cefmetazole] (Biolog plate: PM15, well positions: A9-12) | 1.51 ± 0.23
2 | CN(C)[C@@H]1C(O)=C(C(N)=O)C(=O)[C@@]2(O)C(O)=C3C(=O)c4c(O)ccc(Cl)c4[C@@H](O)[C@H]3C[C@@H]12 [Demeclocycline] (Biolog plate: PM11, well positions: D5-8) | 1.59 ± 0.14
3 | CCCCCCCC[N+](C)(CCCCCCCC)CCCCCCCC [methyltrioctyl-ammonium chloride] (Biolog plate: PM19, well positions: B1-4) | 2.23 ± 1.5
4 | CCn1nc(C(=O)O)c(=O)c2cc3c(cc21)OCO3 [cinoxacin] (Biolog plate: PM16, well positions: D9-12) | 16.4 ± 3.4
5 | Oc1c(Cl)cc(Cl)c(Cl)c1Cc1c(O)c(Cl)cc(Cl)c1Cl [hexa-chlorophene] (Biolog plate: PM20, well positions: E9-12) | 0.997 ± 0.31
6 | CC[C@H]1OC(=O)[C@H](C)[C@@H](O[C@H]2C[C@@](C)(OC)[C@@H](O)[C@H](C)O2)[C@H](C)[C@@H](O[C@@H]2O[C@H](C)C[C@H](N(C)C)[C@H]2O)[C@](C)(O)C[C@@H](C)C(=O)[C@H](C)[C@@H](O)[C@]1(C)O [Erythromycin] (Biolog plate: PM11, well positions: F5-8) | 1.46 ± 0.041
7 | CCn1cc(C(=O)O)c(=O)c2cc(F)c(N3CCNCC3)nc21 [Enoxacin] (Biolog plate: PM11, well positions: E5-8) | 1.45 ± 0.3
8 | CCC[C@@H]1C[C@@H](C(=O)N[C@@H]([C@H]2O[C@H](SC)[C@H](O)[C@@H](O)[C@H]2O)[C@@H](C)O)N(C)C1 [Lincomycin] (Biolog plate: PM11, well positions: A9-12) | 2.28 ± 0.49
9 | CC(C(=O)O)c1cccc(C(=O)c2ccccc2)c1 (stereo not given) [ketoprofen (an NSAID)] (Biolog plate: PM18, well positions: A2-4) | 1 ± 0.37
10 | O=c1[nH]c(=O)n([C@H]2C[C@H](O)[C@@H](CO)O2)cc1C(F)(F)F [trifluorothymidine] (Biolog plate: PM18, well positions: B1-4) | 1.09 ± 0.28
11 | COc1cc(Cc2cnc(N)nc2N)cc(OC)c1OC [trimethoprim] (Biolog plate: PM16, well positions: B9-12) | 8.21 ± 3.9
12 | N[C@@H]1CONC1=O [D-Cycloserine] (Biolog plate: PM15, well positions: B1-4) | 1.43 ± 0.18
13 | COc1cc(NS(=O)(=O)c2ccc(N)cc2)ncn1 [sulfamono-methoxine] (Biolog plate: PM17, well positions: C9-12) | 1.4 ± 0.25
14 | COc1ccc(C[C@H](N)C(=O)N[C@H]2[C@@H](O)[C@H](n3cnc4c(N(C)C)ncnc43)O[C@@H]2CO)cc1 [Puromycin] (Biolog plate: PM15, well positions: F9-12) | 3.56 ± 1.7
15 | C[C@@H]1NC(=O)[C@@H](N)CNC(=O)[C@H](C2CCNC(=N)N2)NC(=O)/C(=C/NC(N)=O)NC(=O)[C@H](CNC(=O)CC(N)CCCN)NC1=O.N=C1NCC[C@H]([C@@H]2NC(=O)/C(=C/NC(N)=O)NC(=O)[C@H](CNC(=O)C[C@@H](N)CCCN)NC(=O)[C@H](CO)NC(=O)[C@@H](N)CNC2=O)N1 [Capreomycin] (Biolog plate: PM11, well positions: D1-4) | 1.09 ± 0.081
16 | [Cl-].[Cs+] [Cesium chloride] (Biolog plate: PM13, well positions: F1-4) | 1.64 ± 0.47
17 | CCn1cc(C(=O)O)c(=O)c2cc(F)c(N3CCNC(C)C3)c(F)c21 (stereo not given) [Lomefloxacin] (Biolog plate: PM11, well positions: B9-12) | 1.19 ± 0.24
18 | NC(=O)NO [Hydroxyurea] (Biolog plate: PM15, well positions: H5-8) | 13.9 ± 5.4
19 | CC(C)(C)CC(C)(C)c1ccc(OCCOCC[N+](C)(C)Cc2ccccc2)cc1 [Benzethonium chloride] (Biolog plate: PM12, well positions: E9-12) | 1.69 ± 0.07
20 | O=c1ccc2ccccc2o1 [coumarin] (Biolog plate: PM19, well positions: A9-12) | 0.853 ± 0.16

Row | SMILES | PosmB-lux reporter fold induction
21 | CN(C)C(=O)/N=N/C(=O)N(C)C [diamide] (Biolog plate: PM16, well positions: D5-8) | 2.26 ± 0.64
22 | c1ccc(-c2nn(-c3ccccc3)[n+](-c3cccc4ccccc34)n2)cc1 [tetrazolium violet] (Biolog plate: PM20, well positions: B9-12) | 0.262 ± 0.11
23 | CCn1cc(C(=O)O)c(=O)c2cnc(N3CCNCC3)nc21 [pipemidic acid] (Biolog plate: PM18, well positions: B5-8) | 1.91 ± 0.5
24 | CN[C@@H]1[C@@H](O[C@H]2O[C@H](CO)[C@@H](N)[C@H](O)[C@H]2O)OC2C[C@@H](N)[C@@H](O[C@H]3[C@H](O)[C@@H](O)[C@H](N)C[C@@H]3N)OC2[C@@H]1O (stereo not given in full) [apramycin] (Biolog plate: PM20, well positions: A5-8) | 1.48 ± 0.21
25 | CC(=O)O[C@H]1C[C@@]2(C)[C@@H](C[C@@H](O)[C@H]3[C@@]4(C)CC[C@@H](O)[C@@H](C)[C@@H]4CC[C@@]32C)/C1=C(\CCC=C(C)C)C(=O)O [Fusidic acid] (Biolog plate: PM15, well positions: C5-8) | 1.43 ± 0.16
26 | c1ccc(-c2ccccn2)nc1 [2,2'-Dipyridyl] (Biolog plate: PM13, well positions: B5-8) | 1.71 ± 1.3
27 | C[n+]1c2cc(N)ccc2cc2ccc(N)cc21.Nc1ccc2cc3ccc(N)cc3nc2c1 [Acriflavine] (Biolog plate: PM14, well positions: A2-4) | 2.05 ± 0.23
28 | CSCCC(N)C(=O)NO (racemic) [DL-methionine hydroxamate] (Biolog plate: PM17, well positions: F5-8) | 5.25 ± 1.3
29 | CS(=O)(=O)c1ccc([C@@H](O)[C@@H](CO)NC(=O)C(Cl)Cl)cc1 [thiamphenicol] (Biolog plate: PM18, well positions: A9-12) | 0.916 ± 0.32
30 | CCCCCCCCCCCC[N+](C)(C)CCCS(=O)(=O)[O-] [lauryl sulfobetaine] (Biolog plate: PM19, well positions: G1-4) | 1.4 ± 0.45
31 | OB(O)O [Boric acid] (Biolog plate: PM14, well positions: C1-4) | 23.8 ± 12
32 | [Cl-].[Li+] [lithium chloride] (Biolog plate: PM17, well positions: F1-4) | 2.92 ± 1
33 | O.O=S(=O)([O-])[O-].O=S(=O)([O-])[O-].O=S(=O)([O-])[O-].[Al+3].[Al+3] [aluminum sulfate] (Biolog plate: PM16, well positions: F9-12) | 1.54 ± 0.56
34 | C[C@@H]1O[C@@H]1P(=O)(O)O [Phosphomycin] (Biolog plate: PM16, well positions: A5-8) | 1.57 ± 0.24
35 | CC1(C)S[C@@H]2[C@H](NC(=O)[C@H](N)c3ccc(O)cc3)C(=O)N2[C@H]1C(=O)O [Amoxicillin] (Biolog plate: PM11, well positions: B1-4) | 0.968 ± 0.11
36 | C[n+]1cc2c3c(ccc2c2ccc4cc5c(cc4c21)OCO5)OCO3 [Sanguinarine] (Biolog plate: PM14, well positions: A9-12) | 1.14 ± 0.32
37 | NC(=O)N/N=C/c1ccc([N+](=O)[O-])o1 [5-Nitro-2-furaldehyde semicarbazone] (Biolog plate: PM15, well positions: E5-8) | 3.61 ± 0.9
38 | CC(Oc1ccccc1)C(=O)N[C@@H]1C(=O)N2[C@@H]1SC(C)(C)[C@@H]2C(=O)O (stereo not given in full) [phenethicillin] (Biolog plate: PM19, well positions: F1-4) | 1.15 ± 0.37
39 | Nc1ccn(C2OC(CO)C(O)C2O)c(=O)n1 [Cytosine-1-beta-D-arabino-furanoside] (Biolog plate: PM13, well positions: E1-4) | 1.91 ± 0.42
40 | Nc1ccc(S(=O)(=O)Nc2ncccn2)cc1 [Sulfadiazine] (Biolog plate: PM12, well positions: E5-8) | 1.84 ± 0.29
